Sampled rows, rich in hits. Any-hit rate of the full collection: about 4.7%.
TRHR enhancer – allosterically enhances the human TRH receptor; P34981; enhancement, % at 2 µM; TRHR cells, fluo-8 calcium fluorescence, EC20 TRH enhancement; hit rate 0.66% among 360,000; in the data active = enhancement above about 30%; also: 0% is about no effect
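Enhancer read-out: after compound pinning and an initial kinetic agonist-mode read, an EC20 of TRH (10 nM final) was injected and fluo-8 calcium signal (Ex 480/Em 530) followed at 1 s/cycle for 100 cycles in TRHR-expressing cells.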
D1 ag – human D1 receptor agonism; AID 504660; hit rate 1% among 360,000; HEK293 T-REx D1 cells, calcium flux, agonist mode; P21728; activation, % at 2 µM; also: 0% is about no effect
Target sequence (P21728 whole entry, looked up): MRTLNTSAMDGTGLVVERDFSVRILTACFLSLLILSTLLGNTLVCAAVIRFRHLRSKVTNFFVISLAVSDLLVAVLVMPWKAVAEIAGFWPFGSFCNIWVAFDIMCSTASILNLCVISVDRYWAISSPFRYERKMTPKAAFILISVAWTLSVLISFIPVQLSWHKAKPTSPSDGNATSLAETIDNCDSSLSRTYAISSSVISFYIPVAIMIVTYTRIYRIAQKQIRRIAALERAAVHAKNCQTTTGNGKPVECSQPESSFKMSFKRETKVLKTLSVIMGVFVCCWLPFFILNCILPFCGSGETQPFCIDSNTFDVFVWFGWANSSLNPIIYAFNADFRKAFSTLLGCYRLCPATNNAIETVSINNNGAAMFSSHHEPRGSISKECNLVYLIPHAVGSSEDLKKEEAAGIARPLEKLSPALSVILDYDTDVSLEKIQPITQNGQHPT
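Tetracycline-induced HEK293 TREx D1 cells, force-coupled to calcium signalling, were dye-loaded with a no-wash calcium kit. Compound was pin-added after a 10 s baseline. Fluorescence was read kinetically at 1 cycle/s for 180 s, with calcium rises flagged as agonism.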
D1 antagonist – antagonists of human D1 dopamine receptor | P21728 | HEK293 TREx D1 cells, calcium flux, dopamine EC80; stronger effect = lower value | activity change, negative = inhibition, % at 10 µM | hit rate 3.2% among 360,000; in the data active = activity change below about -30%; also: % is scaled to controls: 0 for no effect and ±100 for the full control effect
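Antagonism measured as reduced calcium response to an EC80 dopamine addition following 180 s compound pre-read; cells were inducible HEK293 Trex D1 plated overnight at 30 C, read kinetically at 1 cycle/sec.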
D1 PAM – human D1 dopamine receptor positive modulation; HEK293 TREx D1 cells, calcium flux, dopamine EC20 potentiation; potentiation, % at 10 µM; hit rate 0.036% among 360,000; in the data active = potentiation above about 30%; also: 0% is about no effect
TRHR ag – agonists of human TRH receptor; P34981; TRHR cells, calcium flux fluo-8, FDSS agonist mode; activation, % at 2 µM; hit rate 0.18% among 360,000; also: 0% is about no effect
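Read-out: compound-evoked intracellular calcium rise in TRHR cells, fluo-8 dye, kinetic FDSS fluorescence at 1 s/cycle following a 10-cycle baseline. Cells cultured overnight before dye loading (30 min–1.5 h, RT).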
An asterisk follows results filed as active; nt = no result shown; ! = not confirmed by another sample. Rule as the data show it, unless noted: active = activation above about 30%; inactive = the rest.

SMILES	TRHR enhancer	D1 ag	D1 antagonist	D1 PAM	TRHR ag
CCc1ccc(CN2CCC(n3nccc3NC(=O)c3ccccc3C)CC2)cc1	8	15	-6	-4	2
CN(C)S(=O)(=O)N1CCC(n2nccc2NC(=O)CCc2ccccc2)CC1	4	2	-44*	2	1
CCOCCCNC(=O)C1CCN(c2nc3ccc(C)cc3[nH]2)CC1	4	0	-46*	4	0
CCn1c(O)c(N=NC(=O)C2C(=O)NCC2c2ccccc2)c2ccccc21 (configuration not stated)	-6	1	-80*	-2	-1
Cc1cccc(C(=O)N2CCN(c3ccc([N+](=O)[O-])c(N4CCOCC4)c3)CC2)c1	-16	2	-45*	-11	-2
CCN(C(=O)COC(=O)/C=C/c1c(C)nn(-c2ccccc2)c1C)C1CCS(=O)(=O)C1 (configuration not stated)	0	5	25	3	0
Cc1ccc(C)c(NC(=O)CCN2C(=O)C3CC=CCC3C2=O)c1 (configuration not stated)	-9	0	7	2	3
c1ccc2c(c1)ncn2CCCOc1ccc2c(c1)CCC2	5	1	-13	-4	-1
Cc1ccccc1N1CCN(C2CCCN(C(=O)c3cc(CC(C)C)nn3C)C2)CC1 (configuration not stated)	-14	3	-32*	-6	-1
Cc1cc2cc(CNS(=O)(=O)c3ccc4ccccc4c3)ccc2n1C	1	-2	1	-3	0
COc1cc2c(cc1OC)C(c1ccccc1)N(C(=O)CCl)CC2 (configuration not stated)	-5	2	-32*	-5	4
O=C(NCc1cc(C(F)(F)F)ccc1F)C1CCC(=O)N(C2CC2)C1 (configuration not stated)	-8	2	-36*	0	0
COc1ccc(/C=C(/NC(=O)c2ccccc2)C(=O)N2CCCCC2)cc1OC	25	72*	0	4	-1
O=C(Nc1ccncc1)C1CCN(S(=O)(=O)c2cccc(C(F)(F)F)c2)CC1	6	8	-44*	nt	0
Cc1cccc(NC(=O)Cn2c(=O)nc(-c3ccccc3)c3ccccc32)c1C	-2	-1	8	0	-1
CC(C)c1ccc(NC(=O)Cn2c(=O)oc3cc(S(=O)(=O)N4CCCC4)ccc32)cc1	-3	4	-36*	-3	0
Cn1nnnc1SCCNC(=O)C1CCC(=O)N(CCc2ccccc2)C1 (configuration not stated)	3	1	11	-1	1
COc1ccc(S(=O)(=O)NCC2CCCN(Cc3ccccc3C)C2)cc1 (configuration not stated)	-3	3	-30*	-4	-1
CCN(CC)S(=O)(=O)c1cc(C(=O)OCC(=O)Nc2cccc(S(=O)(=O)N(C)C)c2)ccc1F	-3	1	-40*	-4	-1
COc1cccc(C2N(Cc3ccccc3)C(=O)C2(F)F)c1OC (configuration not stated)	-5	1	-5	-6	0
CC(C)C(C(=O)Nc1ccncc1)c1ccc(Cl)cc1 (configuration not stated)	-3	51*	-7	0	8
CCS(=O)(=O)N1CCN(S(=O)(=O)c2ccc3ccccc3c2)CC1	12	6	-4	1	0
Cc1ccccc1C=O	-7	1	nt	-2	0
OCC[C@H]1C[C@@H](O)[C@H](O)[C@@]2(CCc3ccccc3CO2)O1	-2	5	-10	-9	0
COC(=O)CN1C(=S)N(c2ccc(Cl)cc2)C(=O)C1CC(=O)Nc1ccc(F)cc1 (configuration not stated)	4	16	-10	-6	0
Cc1cc(F)ccc1NC(=O)CN(C)S(=O)(=O)c1ccc(C(=O)N2CCOCC2)s1	-1	1	3	0	0
CCOC(=O)C1CCCN(C(=O)CC(C)c2ccccc2)C1 (configuration not stated)	3	5	-33*	4	-1
CCCn1ccc2c(OCC(=O)Nc3ccc(C(F)(F)F)cc3)cccc2c1=O	-1	7	nt	-5	1
O=C(Nc1ccncc1)c1ccc2ccccc2c1	3	8	-38*	-8	0
O=c1c2ccccc2nc(/C=C/c2ccc(O)cc2)n1CCc1ccccc1	-5	3	-41*	-7	2

Bioassay records (PubChem BioAssay)
